# Data published in PubChem BioAssay (Tox21).
# “And” between values parts separate entries of the source, which are not always exact repeats. Equal entries are not always repeated. Results filed as inconclusive are left out. A call without a number means that no potency is given here. A structure can be active in one record and inactive in another. The source made the active and inactive calls. Unless noted, calls come from the whole dose curve; as a rule, active = well fitted curve in the direction sought with a large enough effect in the repeat runs; inconclusive = weak or mixed curves; inactive = no such curve, though single readings can be large; an effect the other way counts as inactive or inconclusive.
# Assays:
# [1] = qHTS assay to identify small molecule agonists of the RXR signaling pathway - cell viability counter screen (AID 1159529); note: nearly all actives have a fitted effect of over 50% in size; note: potency is the fitted concentration of half-maximal effect
# Summary of the method: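 In this parallel viability measure, GeneBLAzer RXR-alpha HEK 293T cells (2% charcoal-stripped FBS) were given a 5 hr preincubation, treated with compounds 16 hr at 37 C, and read by CellTiter-Glo luminescence.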
# [2] = qHTS assay to identify small molecule antagonists of the retinoid acid receptor (RAR) signaling pathway - cell viability counter screen (AID 1159551); note: nearly all actives have a fitted effect of over 35% in size
# Summary of the method: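 ATP-based viability, C3RL4 cells, 6 h at 37 C with 1 uM final retinol co-added after compound; luminescence read 30 min post CellTiter-Glo, RT.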
# [3] = qHTS assay to identify small molecule antagonists of the retinoic acid receptor (RAR) signaling pathway (AID 1159552; note: nearly all actives have a fitted effect of over 50% in size; note: potency is the fitted concentration of half-maximal effect)
# Summary of the method: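 C3RL4 RARE-luc cells, overnight plating; retinol 1 uM final added right after compound; 6 hr 37 C; luciferase read at 30 min RT.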
# [4] = qHTS assay to identify small molecule agonists of the retinoic acid receptor (RAR) signaling pathway (AID 1159553)
# Summary of the method: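 Quantitative high-throughput format: the Tox21 10K library was tested on C3RL4 RARE-luciferase cells for 6 hr at 37 C and 5% CO2, with luminescence measured after a 30 min room-temperature reagent step.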
# [5] = qHTS assay to identify small molecule antagonists of the estrogen related receptor (ERR) signaling pathway from Tox21 library - cell viability counter screen (AID 1224834); note: nearly all actives have a fitted effect of over 30% in size
# Summary of the method: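 Compounds in DMSO were pinned onto ERR cells that had been incubated for 6 h, and the plates were held at 37 C for 17.5 h. CellTiter-Fluor reagent was then added and fluorescence was measured after 30 min.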
# [6] = molecular target: Luciferin 4-monooxygenase (Photinus pyralis) (UniProt P08659); test: qHTS assay to identify small molecule inhibitors of firefly luciferase (AID 1224835); note: series mostly up to about 120 µM; nearly all actives have a fitted effect of over 25% in size
# Sequence of Luciferin 4-monooxygenase (Photinus pyralis) (P08659 whole entry, looked up): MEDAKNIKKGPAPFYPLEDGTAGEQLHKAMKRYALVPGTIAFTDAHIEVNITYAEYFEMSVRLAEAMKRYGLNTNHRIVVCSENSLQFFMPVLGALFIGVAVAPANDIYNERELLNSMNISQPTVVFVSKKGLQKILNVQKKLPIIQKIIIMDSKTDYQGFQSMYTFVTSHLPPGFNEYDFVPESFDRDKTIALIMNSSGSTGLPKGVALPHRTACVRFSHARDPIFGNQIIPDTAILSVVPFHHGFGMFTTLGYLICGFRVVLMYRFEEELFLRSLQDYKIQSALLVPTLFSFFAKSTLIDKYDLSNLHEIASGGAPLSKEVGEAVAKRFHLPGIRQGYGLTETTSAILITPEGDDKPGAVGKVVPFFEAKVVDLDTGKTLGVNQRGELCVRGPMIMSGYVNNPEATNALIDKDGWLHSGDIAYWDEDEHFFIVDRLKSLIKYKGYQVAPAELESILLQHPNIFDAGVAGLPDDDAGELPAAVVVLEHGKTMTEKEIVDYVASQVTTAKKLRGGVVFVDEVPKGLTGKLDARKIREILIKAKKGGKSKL
# Summary of the method: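 Inhibition of purified Photinus luciferase is measured by luminescence. Substrate levels (D-luciferin, ATP) sit at their KM values. Each compound is tested in a concentration series.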
# [7] = qHTS assay to identify small molecule antagonists of the constitutive androstane receptor (CAR) signaling pathway - cell viability counter screen (AID 1224837); note: series mostly up to about 92 µM; nearly all actives have a fitted effect of over 45% in size
# Summary of the method: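 Cells are seeded, rested 4 hr at 37 C/5% CO2, dosed with compound (15-point series) and 50 nM CITCO, incubated a further 23 hr, and then CellTiter-Fluor reagent is added before fluorescence is read. The line is HepG2 with stable hCAR and CYP2B6-2.2kb.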
# [8] = molecular target: Nuclear receptor subfamily 1 group I member 3 (Homo sapiens) (UniProt Q14994); test: qHTS assay to identify small molecule antagonists of the constitutive androstane receptor (CAR) signaling pathway (AID 1224838);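 note: HepG2 cells stably expressing hCAR with CYP2B6 luciferase reporter stimulated by CITCO; nearly all actives have a fitted effect of over 40% in size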; note: potency is the fitted concentration of half-maximal effect
# Sequence of Nuclear receptor subfamily 1 group I member 3 (Homo sapiens) (Q14994 whole entry, looked up): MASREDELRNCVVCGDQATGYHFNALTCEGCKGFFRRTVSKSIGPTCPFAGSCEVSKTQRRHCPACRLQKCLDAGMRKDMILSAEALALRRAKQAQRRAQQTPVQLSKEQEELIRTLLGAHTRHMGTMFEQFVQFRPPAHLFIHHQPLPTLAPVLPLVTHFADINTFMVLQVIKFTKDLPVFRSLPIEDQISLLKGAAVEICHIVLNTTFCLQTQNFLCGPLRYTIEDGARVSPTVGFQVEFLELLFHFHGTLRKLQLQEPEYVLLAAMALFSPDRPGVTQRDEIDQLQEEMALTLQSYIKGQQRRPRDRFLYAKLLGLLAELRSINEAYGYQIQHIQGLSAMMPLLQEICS
# Summary of the method: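 Luminescence from a CYP2B6-2.2kb promoter reporter in hCAR-expressing HepG2 cells reflects CAR signaling. Cells received compounds at 15 concentrations and 50 nM CITCO (final), then incubated 24 h at 37 C/5% CO2.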
# [9] = molecular target: Nuclear receptor subfamily 1 group I member 3 (Homo sapiens) (UniProt Q14994); test: qHTS assay to identify small molecule agonists of the constitutive androstane receptor (CAR) signaling pathway (AID 1224839);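 note: HepG2 cells stably carrying human CAR and a CYP2B6 luciferase reporter; series mostly up to about 92 µM; nearly all actives have a fitted effect of over 15% in size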
# Summary of the method: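 Double-stable HepG2 cells (hCAR, CYP2B6-2.2kb) seeded 4 h before compound addition. Exposure 24 h with 0.75 uM PK11195 final. Luciferase detected by ONE-Glo.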
# [10] = qHTS assay to identify small molecule antagonists of the estrogen related receptor signaling pathway with the pleiotropic PPARgamma coactivator (PGC) from Tox21 10K library - cell viability counter screen (AID 1224840; active = well fitted cell-killing curve with a large enough effect in the repeat runs, not every such curve was filed as active; note: nearly all actives have a fitted effect of over 40% in size)
# Summary of the method: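 Cell viability is measured by CellTiter-Fluor fluorescence in PGC/ERR cells that receive compounds after a 6-hour attachment period and are then incubated 17.5 hours at 37 C.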
# [11] = qHTS assay to identify small molecule antagonists of the estrogen related receptor signaling pathway with the pleiotropic PPARgamma coactivator (PGC) from Tox21 10K library (AID 1224841; call rule not given here; note: series mostly up to about 92 µM; actives are mostly falling curves and most rising ones were filed inactive; nearly all actives have a fitted effect of over 50% in size)
# Summary of the method: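 Cells stably carrying the PGC/ERR reporter, seeded at 2,000 per well, received pin-transferred compounds 6 h post-plating. Exposure lasted 18 h at 37 C. Signal: One-Glo luminescence.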
# [12] = qHTS assay to identify small molecule agonists of the estrogen related receptor signaling pathway with the pleiotropic PPARgamma coactivator (PGC) from Tox21 10K library (AID 1224842); note: nearly all actives have a fitted effect of over 15% in size; note: potency is the fitted concentration of half-maximal effect
# Summary of the method: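 Luminescence from One-Glo (30 min, room temperature) measured after PGC/ERR cells had 18 h at 37 C with pinned compound (23 nL in DMSO). Cells had been seeded at 2,000 per well and pre-incubated 6 h.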
# [13] = molecular target: Thyrotropin receptor (Homo sapiens) (UniProt P16473); test: qHTS assay to identify small molecule agonists of the thyroid stimulating hormone receptor (TSHR) signaling pathway (AID 1224843; calls by dose curve; note: nearly all actives have a fitted effect of over 45% in size; note: potency is the fitted concentration of half-maximal effect)
# Sequence of Thyrotropin receptor (Homo sapiens) (P16473 whole entry, looked up): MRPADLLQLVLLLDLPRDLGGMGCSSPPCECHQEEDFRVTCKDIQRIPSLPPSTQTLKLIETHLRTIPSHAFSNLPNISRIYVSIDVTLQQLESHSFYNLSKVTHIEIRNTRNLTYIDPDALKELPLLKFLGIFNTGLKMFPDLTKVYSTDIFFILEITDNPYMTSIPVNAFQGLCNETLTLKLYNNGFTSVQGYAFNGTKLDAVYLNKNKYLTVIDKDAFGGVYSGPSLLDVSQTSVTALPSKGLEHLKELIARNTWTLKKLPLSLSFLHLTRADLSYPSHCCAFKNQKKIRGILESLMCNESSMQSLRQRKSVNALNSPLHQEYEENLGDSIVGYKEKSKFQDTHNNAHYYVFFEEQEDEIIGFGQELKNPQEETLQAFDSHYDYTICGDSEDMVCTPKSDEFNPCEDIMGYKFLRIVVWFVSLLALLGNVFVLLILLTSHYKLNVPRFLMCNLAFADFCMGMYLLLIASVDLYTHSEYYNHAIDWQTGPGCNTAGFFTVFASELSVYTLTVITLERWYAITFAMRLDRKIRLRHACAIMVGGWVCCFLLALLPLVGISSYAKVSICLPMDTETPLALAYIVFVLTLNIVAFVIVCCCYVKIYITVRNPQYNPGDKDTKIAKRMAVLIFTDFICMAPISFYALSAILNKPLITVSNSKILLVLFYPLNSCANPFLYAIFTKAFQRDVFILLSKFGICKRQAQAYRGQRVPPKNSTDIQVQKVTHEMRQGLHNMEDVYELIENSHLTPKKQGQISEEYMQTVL
# Summary of the method: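 A cell-based cAMP HTRF format was run in TSHR-transfected HEK293 cells, 800 per well. Treatment: 30 min, room temperature. Detection: 1 h with labelled cAMP and anti-cAMP cryptate. Concentration-response over 15 points, three replicates.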
# [14] = qHTS assay to identify small molecule antagonists of the estrogen related receptor (ERR) signaling pathway - cell viability counter screen (AID 1224818);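 note: series mostly up to about 46 µM; viability measured after 17.5 h of compound exposure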
# Summary of the method: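 Quantitative high-throughput viability counter screen in ERR cells. Compounds (DMSO) incubated 17.5 h at 37 C; read-out was CellTiter-Fluor fluorescence.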
# [15] = qHTS assay to identify small molecule antagonists of the estrogen related receptor signaling pathway with the pleiotropic PPARgamma coactivator (PGC) cell viability counter screen (AID 1224822; note: series mostly up to about 46 µM)
# Summary of the method: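 Cytotoxicity in the PGC/ERR cell line is assessed with CellTiter-Fluor, read as fluorescence intensity 30 min after reagent addition, following 17.5 h compound treatment at 37 C.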
# [16] = qHTS assay to identify small molecule agonists of the constitutive androstane receptor (CAR) signaling pathway - cell viability counter screen (AID 1224836); note: series mostly up to about 92 µM; nearly all actives have a fitted effect of over 45% in size
# Summary of the method: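 Using CellTiter-Fluor, viability of HepG2 cells harbouring hCAR and CYP2B6-2.2kb was measured following 23 h incubation with a 15-concentration compound series plus PK11195 (0.75 uM final).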
# [17] = qHTS assay to identify small molecule agonists of the estrogen related receptor (ERR) signaling pathway (AID 1224820)
# Summary of the method: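 Luminescence readout (One-Glo, 30 min RT) from NTP-supplied ERR cell line exposed to compounds for 18 h at 37 C. Cells seeded 2,000 per well and pre-incubated 6 h before pin-tool compound transfer.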
# [18] = qHTS assay to identify small molecule agonists of the estrogen related receptor signaling pathway with the pleiotropic PPARgamma coactivator (PGC) (AID 1224823)
# Summary of the method: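 Luminescence readout (One-Glo, 30 min RT) from PGC/ERR cell line treated 18 h at 37 C with pin-tool-delivered DMSO compound solutions; cells plated 6 h before dosing. Quantitative HTS format.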
Structure (SMILES),Potency [1],Potency [2],Potency [3],Potency [4],Potency [5],Potency [6],Potency [7],Potency [8],Potency [9],Potency [10],Potency [11],Potency [12],Potency [13],Potency [14],Potency [15],Potency [16],outcome [17],outcome [18]
CC(C)OC=O,inactive,inactive,inactive,inactive,inactive,inactive,inactive,inactive,inactive,inactive,inactive,inactive,inactive,–,–,–,–,–
CN(C)c1nc(N(C)C)nc(N(C)C)n1,inactive,inactive,inactive,inactive,inactive,inactive,inactive,inactive,–,–,–,–,inactive,inactive,inactive,inactive,–,–
Brc1cc(Oc2cc(Br)c(Br)c(Br)c2Br)c(Br)c(Br)c1Br,1.39 µM (active) and inactive,inactive,inactive,inactive,inactive,inactive,inactive,inactive,inactive,inactive,–,–,inactive,–,–,–,–,–
c1ccncc1,inactive,inactive,inactive,inactive,inactive,inactive,inactive,inactive,inactive,inactive,–,–,inactive,–,–,–,–,–
CC(C)OC(=O)C(C)(C)Oc1ccc(C(=O)c2ccc(Cl)cc2)cc1,inactive,inactive,inactive,inactive,inactive,–,inactive,inactive,–,inactive,–,–,inactive,inactive,inactive,–,–,–
CCCC(=O)O,inactive,inactive,inactive,inactive,inactive,inactive,inactive,inactive,inactive,inactive,inactive,inactive,inactive,–,–,inactive,–,–
C#C[C@]1(O)CC[C@H]2[C@@H]3CCc4cc(OC)ccc4[C@H]3CC[C@@]21C,inactive,inactive,inactive,inactive,inactive,inactive,inactive,inactive,–,inactive,inactive,–,19.3 µM (active),–,–,inactive,–,–
Nc1ccc(Cl)cc1Cl,inactive,inactive,inactive,inactive,inactive,inactive,inactive,–,–,inactive,inactive,inactive,inactive,–,–,inactive,–,–
CCCCC(CC)COC(=O)c1ccc(N(C)C)cc1 (configuration not stated),inactive,inactive,inactive,inactive,inactive,inactive,inactive,inactive,–,inactive,–,–,inactive,–,–,inactive,–,–
Cc1[nH]c(=O)c(C#N)cc1-c1ccncc1,inactive,inactive,inactive,inactive,inactive,–,inactive,inactive,inactive,–,–,–,–,inactive,inactive,–,–,–
CC(CCC(=O)O)(c1ccc(O)cc1)c1ccc(O)cc1,inactive,inactive,inactive,inactive,inactive,inactive,inactive,inactive,–,inactive,inactive,inactive,inactive,–,–,inactive,–,–
COc1ccc(OC)c(C(O)CNC(=O)CN)c1 (configuration not stated),inactive,inactive,inactive,inactive,inactive,inactive,inactive,inactive,inactive,inactive,inactive,inactive,inactive,–,–,inactive,–,–
CC(=O)c1ccccn1,inactive,inactive,inactive,inactive,inactive,inactive,inactive,inactive,–,inactive,–,–,inactive,–,–,inactive,–,–
c1ccc2cc(Nc3ccc(Nc4ccc5ccccc5c4)cc3)ccc2c1,inactive,inactive,inactive,inactive,inactive,inactive,inactive,inactive,inactive,–,inactive,inactive,–,–,–,inactive,–,–
O=Cc1ccccc1O,inactive,inactive,inactive,inactive,inactive,inactive,inactive,inactive,inactive,inactive,–,–,inactive,–,–,–,–,–
CCC(C)CO (configuration not stated),inactive,inactive,inactive,inactive,inactive,inactive,inactive,inactive,inactive,inactive,inactive,inactive,inactive,–,–,inactive,–,–
Cn1cnc([N+](=O)[O-])c1Sc1ncnc2nc[nH]c12,inactive,inactive,48.3 µM (active) and inactive,inactive,–,–,–,4.83 µM (active) and 11.9 µM (active),inactive,inactive,inactive,24.2 µM (active) and inactive,inactive,–,inactive,–,inactive,inactive
C[Si](C)(C)O[Si](C)(C)C,inactive,inactive,inactive,inactive,inactive,inactive,inactive,–,–,inactive,–,–,inactive,–,–,inactive,–,–
Clc1nc(Cl)c(Cl)c(Cl)c1Cl,inactive,inactive,inactive,inactive,inactive,inactive,inactive,inactive,inactive,–,inactive,inactive,inactive,–,–,–,–,–
